# Compounds without any hit were thinned out: in the full panel of roughly 83,000, 20% have a hit.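 A percent growth of 40 corresponds to 60% growth inhibition; 0 means no net growth; -100 means all cells died. Active threshold: below 10.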 Unmarked numbers belong to inactive results. Calls of active or inactive are those of the source.
# How the values were obtained:
# Experiment in all cases: NCI-60 one-dose screen, 48 h (100 = growth as untreated, 0 = no growth, -100 = all killed)
# Conditions in all cases: 10 µM unless noted
# [1] = tested on: HCT-15 colon
# [2] = tested on: HT29 colon
# [3] = tested on: SNB-75 CNS
# [4] = tested on: SNB-19 CNS
# [5] = tested on: U251 CNS
# [6] = tested on: PC-3 prostate
# [7] = tested on: UACC-62 melanoma
# [8] = tested on: LOX IMVI melanoma
# [9] = tested on: SK-MEL-28 melanoma
Compound,growth [1],growth [2],growth [3],growth [4],growth [5],growth [6],growth [7],growth [8],growth [9]
CCCSc1ccc2nc(NC(=O)OC)[nH]c2c1,18.1%,2.84% (active),22.4%,29.9%,14.1%,20.7%,27.6%,50.1%,53.7%
COc1cc(-c2nn(-c3ccc(Br)cc3)cc2C(=O)O)ccc1O,103%,101%,92.2%,103%,109%,97.2%,109%,102%,–
CCCCn1c(-c2ccc(C(=O)O/N=C(\N)c3ccc4ccccc4c3)cc2)nc(-c2ccccc2)c1-c1ccccc1,52.1%,74.3%,23.3%,70.3%,73%,64.8%,76.2%,3.13% (active),88.5%
CCCOc1cc2ccccc2cc1C(=O)Nc1nc(N)c2c(ccc3nccc32)[nH]1,-44.7% (active),-63.3% (active),-90.3% (active),-76.4% (active),-83.5% (active),-27.9% (active),-81% (active),-73.7% (active),-84.9% (active)
Cc1cc(N2CCOCC2)nc(N[C@@H]2CCC[C@H](Nc3ccnc4cc(Cl)ccc34)C2)n1,-43.5% (active),-52.9% (active),-37.3% (active),34.8%,-57.3% (active),9.75% (active),-79.7% (active),-77.3% (active),-74.3% (active)
COc1cc(C)c(C2C(C#N)=C(N)Oc3n[nH]c(-c4cccs4)c32)cc1C(C)C (stereo not drawn),96.2%,98.9%,86.8%,103%,90.2%,95.3%,96.1%,98.6%,112%
Clc1ccc2c(NCCCCNc3nc(N4CCCCC4)nc4ccccc34)ccnc2c1,-38.2% (active),-14.2% (active),-59.5% (active),18.6%,-32.9% (active),25.6%,-86.9% (active),-73.8% (active),–
CCCCCCCCCCCCC[N+](C)(C)Cc1ccccc1,64.7%,-62.7% (active),-52.9% (active),-60.7% (active),7.89% (active),-23.7% (active),-83.9% (active),-88.3% (active),-57% (active)
O=C(O)COc1ccc(Cl)cc1C1CCCCC1,106%,104%,88.1%,99.9%,102%,102%,95.6%,106%,–
CN1CCN(Cc2ccc(NC(=O)c3cncc(C#Cc4cncn5ccnc45)c3)cc2C(F)(F)F)CC1,46.1%,19.2%,123%,92.4%,76.9%,90.3%,18.7%,4.74% (active),30.3%
COc1cc(-c2nc3ccccc3[nH]2)ccc1OCc1nnc(-c2ccc(CC(C)C)cc2)o1,76.5%,75.2%,94.3%,91.8%,69.5%,86%,92.7%,103%,–
O=C1c2cc3c(cc2-c2c1c1ccc(Cl)cc1c(=O)n2CCCN1CCOCC1)OCO3,80.9%,63.3%,84.2%,47.1%,27.4%,74%,23.6%,26.7%,99.9%
CN1CCN(CCCOc2cccc3nc(Nc4ccc(Cl)c(F)c4)ccc23)CC1,-48.3% (active),-59.7% (active),48.2%,42.3%,26.1%,39%,-55.5% (active),-96.1% (active),–
COc1cc2c(cc1-c1c(C)noc1C)ncc1nc(-c3ccccn3)n([C@H](C)COC(F)F)c12,23.2%,24.2%,34%,60.2%,48.8%,34%,23.9%,20.9%,67.3%
CCNC(=O)Oc1ccc(/C(=C(\C)c2ccc(Cl)cc2)c2ccc(OCCN3CCCCC3)cc2)cc1,2.75% (active),0.431% (active),61.7%,64.5%,32.9%,28.7%,-45.7% (active),10.6%,–
COc1cc2c(cc1-c1c(C)noc1C)ncc1nc(C3CCCCC3)n([C@H](C)COC(F)F)c12,15.1%,19.3%,41%,45.4%,45.7%,35%,22.8%,11%,49.9%
CC1C(/C=N/Nc2ccccc2)C(C#N)(C#N)C1(C#N)C#N (stereo not drawn),69.2%,97.6%,71.7%,98.6%,101%,65.9%,5.25% (active),38.7%,100%
FC(F)(F)c1[nH]ncc1-c1nc2ccc3n[nH]c(C#Cc4cccnc4)c3c2c2c1CCCC2,36.1%,32.5%,-10.9% (active),59.9%,54.7%,47.1%,26.8%,33.6%,–
COc1ccc(N=Nc2nccs2)c(O)c1,25.4%,40.2%,81.9%,51.4%,27.8%,42.1%,36.8%,11.5%,–
O=C(COc1ccc(-c2nc3cc(Cl)c(Cl)cc3[nH]2)cc1)N=Nc1c(O)[nH]c2ccccc12,79.4%,4.49% (active),-73.8% (active),-35.9% (active),-86.3% (active),-50.6% (active),1.75% (active),6.14% (active),-49.1% (active)
COc1ccc(/C=C/c2nc3ccccc3nc2/C=C/c2ccc(OC)cc2)cc1,94.5%,95.1%,87.8%,108%,95.4%,80.3%,90%,102%,102%
Nc1n[nH]c2ccc([C@@H]3Nc4cc5c(cc4[C@H]4C6CCC(C6)[C@@H]34)C(=O)NC5)cc12 (stereo partly drawn),15.2%,12%,2.29% (active),28.2%,18.1%,16.8%,38.9%,18.2%,59.2%
COc1ccc(/C=C\c2cc(OC)c(OC)c(OC)c2)cc1OCC(=O)Nc1ccc2nc(C)sc2c1,28.3%,29.2%,26.9%,57.4%,38.3%,23.4%,11.9%,49.6%,–
O=C1/C(=C/c2ccc(OCCCOc3ccc(Cl)cc3)cc2)N=C2SCCCN12,63.2%,76%,84.5%,78.5%,69.6%,45.5%,–,–,–
COc1ccc(CN2c3ccccc3Sc3ccccc32)c(C(F)(F)F)c1,37.3%,2.45% (active),7.8% (active),32.7%,20.6%,26.9%,–,–,–
COc1ccc(-c2cc(-c3ccc(Nc4ccnc5cc(Cl)ccc45)cc3)nc(N3CCOCC3)n2)cc1,20.7%,8.19% (active),-14.8% (active),28.2%,-37.7% (active),46.9%,14.9%,-58.6% (active),5.53% (active)
OCC(O)c1nc2ccc3[nH]ncc3c2c2c1CCCC2 (stereo not drawn),5.03% (active),9.08% (active),-60.8% (active),7.63% (active),7.68% (active),9.74% (active),-8.7% (active),2.42% (active),–
OC(c1cc2cc(Cl)c(Cl)cc2c2cc(C(F)(F)F)ccc12)C1CCCCN1 (stereo not drawn),-60.7% (active),-73.6% (active),-64% (active),-64.1% (active),-92.3% (active),-84.8% (active),-38.4% (active),-88.2% (active),-79.1% (active)
CC(=O)c1cc2c(N)c(C(=O)Nc3cccc(F)c3C)sc2nc1C,85%,81.6%,68.1%,83.1%,93.3%,81.4%,52.1%,96.9%,–
Nc1n[nH]c2cc(F)c([C@@H]3Nc4ccc5[nH]ncc5c4[C@H]4C5CCC(C5)[C@@H]34)cc12 (stereo partly drawn),6.23% (active),3.7% (active),-13.5% (active),35.4%,2.97% (active),8.48% (active),31.5%,12.3%,65.8%
